This is a sample that favours compounds with a hit; in the whole collection about 4.2% have one here.
SMARCA2 act = increases SMARCA2 function in MMTV reporter cells; MG213 cells, MMTV-luciferase reporter, dexamethasone, overnight; activation, % at 9.1 µM; hit rate 1% among 370,000; in the data active = activation above about 7.8%;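 note: 0% = vehicle wells and 100% = reference activator wells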
DAX1 StAR inh = DAX1 (NR0B1) inhibition, primary screen; inhibition, % at 6.8 µM; HEK293T StAR-luciferase reporter, SF-1/DAX-1 repression relief; hit rate 1.1% among 370,000;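 active = inhibition above the mean over all tested compounds plus 3 SD, cut at about 3.6% in these data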;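 note: 0% = DAX-1 cells with DMSO and 100% = cells lacking DAX-1 with DMSO; higher inhibition means more luminescence from relief of DAX-1 repression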
hcDAF12 agonist = H. contortus DAF-12 activation, primary screen. HEK293 hcDAF-12 lit1-tk-luc reporter, luminescence; 0% DMSO, 100% Δ7-dafachronic acid. activation, % at 6.8 µM. hit rate 1.4% among 370,000;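 active = activation above the mean of all tested compounds plus 3 SD, cut at about 5.5% in these data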;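 note: 100% = response to 3 µM Δ7-dafachronic acid high control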
hgDAF12 agonist = hgDAF-12 agonism, primary luciferase screen; HEK293 GAL4-hgDAF12 UAS-luciferase reporter, agonist luminescence; normalized to butyrate control; activation, % at 6.8 µM; hit rate 1.8% among 370,000;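 active = activation above a cutoff set at the mean of all screened compounds plus 3 SD, cut at about 10% in these data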;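 note: 0% = DMSO wells and 100% = sodium butyrate wells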
ssDAF12 agonist = S. stercoralis DAF-12 activation, primary screen | HEK293 ssDAF-12/GRIP1 lit1-tk-luc reporter, luminescence; % of 3 µM dafachronic acid response | AID 652126 | activation, % at 6.8 µM | hit rate 1% among 370,000;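 active = activation above the mean over all tested compounds plus 3 SD, cut at about 0.9% in these data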;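 note: 0% = DMSO-only wells and 100% = 3 µM delta7-dafachronic acid wells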
An asterisk follows results filed as active; nt = no result given.

SMILES	SMARCA2 act	DAX1 StAR inh	hcDAF12 agonist	hgDAF12 agonist	ssDAF12 agonist
Cc1ccc(-c2cccc(=O)o2)cc1	4	-1	-1	3	-1
Cc1ccc(NC(=O)c2cc(N3C(=O)C=CC3=O)ccc2Cl)cc1C	1	0	1	11*	0
N#CCC[C@H]1CC[C@]2(CCCN(C(=O)c3ccc4ccccc4n3)C2)O1	-2	0	-1	2	0
Cc1cc(O)c(NC(=O)c2ccc(Br)o2)cc1C	5	1	5.8*	13*	2.1*
Cc1cc(N/N=C/c2ccncc2)nc2ccccc12	-1	3.9*	3	4	-1
Cc1ccccc1Cn1nnc(-c2cccc(C(=O)O)c2)n1	2	3	4	12*	-1
O=C(NCc1ccc(F)cc1)c1cc2ccccn2n1	-1	-1	-1	2	0
O=S(=O)(c1ccccc1)N1CCN(CC2CC3C=CC2C3)CC1 (stereo not drawn)	-1	0	-1	-1	-2
CC(C)(C)c1ccc(-c2nnc(SCC(=O)Nc3ccccc3-c3ccccc3)n2Cc2ccco2)cc1	-5	0	-1	-2	-2
CC1(C)CC(=O)C=C(C2CC2)C1=O	-2	1	0	5	-1
Cc1occc1C(=O)N/N=C/C=C/c1ccccc1	7.9*	4	1	8	0
C[C@@H]1COc2cccc(NCCCN3CCOCC3)c2S(=O)(=O)N1	-4	0	2	1	-1
CS(=O)(=O)Nc1ccc(C(=O)Nc2ccccc2Cl)cc1	3	0	0	5	-1
O=[N+]([O-])c1cc(S(=O)(=O)NCc2ccco2)ccc1NN=Cc1ccccn1	-1	0	-2	1	-1
COCOCCn1cc(CN2CCS(=O)(=O)N(Cc3ccc(-c4ccc(F)cc4)cc3)C(C(C)C)C2=O)nn1 (stereo not drawn)	-4	-1	-1	-4	-2
O=C(NC1CCCCCCC1)c1ccc2c(c1)OCO2	6	3	5	10	1.1*
Cc1c(C(=O)Nc2ccccc2F)sc2nc3n(c(=O)c12)CCC3	0	1	3	11*	0
NC(=S)N/N=C/c1ccc(-c2ccccc2)o1	0	-1	0	7	-1
O=C(O)c1ccc(N/N=C/c2c[nH]c3ccccc23)cc1	-2	0	5.8*	0	0
Cc1ccc(CCNC(=O)C2CC(c3ccccc3[N+](=O)[O-])=NO2)cc1 (stereo not drawn)	0	0	2	2	0
Cc1cccc(-c2nc(-c3ccncc3)no2)c1	4	2	3	11*	1
C=CCN(C)C(C#Cc1ccccc1)Cc1ccccc1 (stereo not drawn)	nt	nt	-1	-1	-2
CC(OC(=O)CNC(=O)C1CCCCC1)C(=O)NCc1ccccc1 (stereo not drawn)	1	0	0	-1	1.6*
N/C(=N\OCc1ccccc1)c1nonc1N	6	2	2	11*	-1
C=CCNc1nc(Cl)nc(Nc2ccc(OC)cc2)n1	3	2	2	4	1.3*
SMILES	SMARCA2 act	DAX1 StAR inh	hcDAF12 agonist	hgDAF12 agonist	ssDAF12 agonist
COc1ccccc1CNC(=O)COc1cc(O)c2c(c1)OC(C)(C)CC2=O	2	-1	-1	-6	-1
CCN(C(=O)COC(=O)CSc1ccc([N+](=O)[O-])cc1)C1CCS(=O)(=O)C1 (stereo not drawn)	-1	0	-2	2	-1
Cn1c(=NC(=O)c2ccccc2[N+](=O)[O-])sc2cc(S(C)(=O)=O)ccc21	7	4.3*	5	12*	0
CCN(C(=O)COC(=O)CNC(=O)C1CCCCC1)c1ccccc1	2	1	-1	1	1.0*
COc1ccc2[nH]c(=O)c(CNc3ccccc3C)cc2c1	8	1	3	7	1.4*
COC(=O)c1cn(CCOc2ccccc2OC)c2ccccc12	-2	-1	-2	-3	-2
c1csc(C2Nc3ccccc3-c3nc4ccccc4n32)c1 (stereo not drawn)	1	2	3	10	0
c1ccc(Cc2c(-c3ccccc3)nc3c4ccccc4ccn23)cc1	7	0	5	2	0.9*
O=C(NCCc1ccccc1)OCc1cn(Cc2ccc(F)c(F)c2)nn1	-2	1	3	2	-1
O=C(CCN1C(=O)c2cccc3cccc(c23)C1=O)Nc1ccccc1	7.9*	0	1	6	-1
COc1ccc(C2=Nc3ccccc3N(C(=O)c3ccc(C)cc3)C2C(=O)Nc2c(C)cccc2C)cc1 (stereo not drawn)	-1	0	0	2	-1
CC1OC(CCc2cccc(Cl)c2)Cc2[nH]c(=S)[nH]c(=O)c21 (stereo not drawn)	-1	-1	0	0	-1
Cc1occc1C(=O)N/N=C/C=C/c1ccc(N(C)C)cc1	8	3.8*	2	12*	0
CC(=O)N[C@@H]1C=C[C@@H](CC(=O)NCc2ccc(Cl)cc2)O[C@@H]1CO	-4	-1	3	1	-1
CCOC(=O)c1ccc(S(=O)(=O)Nc2cc(C(C)(C)C)no2)cc1	-1	0	-1	-2	-1
COc1ccc(NC(=O)c2cccc3ccccc23)cc1	2	0	1	11*	-1
C/C(Cc1ccccc1)=N/NC(=O)CNC(=O)C(c1ccccc1)c1ccccc1	-1	0	6.0*	0	0
Cc1cccc(NC(=O)CCc2c(C)nn(-c3ccc(N4CCCCC4)nn3)c2C)c1	4	3.8*	0	4	-1
C[C@@H]1CN([C@H](C)CO)C(=O)CCCn2nncc2CO[C@H]1CN(C)C(=O)Nc1ccc2c(c1)OCCO2	4	0	5	7	1.5*
CN(C)CCCNc1nc(-c2ccccc2)nc2ccccc12	0	0	4	-1	0
CC1CN(C(=O)c2ccccc2)CCC1=NO (stereo not drawn)	-4	0	0	2	-1
CN(C)c1ccc(CN(C(=O)c2cc3ccccc3oc2=O)C2CCS(=O)(=O)C2)cc1 (stereo not drawn)	5	5.2*	2	7	0
CC1=NN(C(N)=S)C(=O)C1N=Nc1cccc(Cl)c1 (stereo not drawn)	2	1	6.1*	7	1
Cc1ccccc1C(=O)n1ccc2ccc(-c3ccc4ccn(Cc5ccccc5)c4c3)cc21	-1	-2	1	0	-1
O=C1c2ccccc2S(=O)(=O)c2cc(N3CCN(c4ccccc4)CC3)ccc21	1	1	-1	2	-1
CS(=O)(=O)Nc1ccc(C(=O)NCCc2ccccc2)cc1	4	1	3	11*	0

Source: PubChem
